Luciferase inh: blocks purified firefly luciferase enzyme activity | P08659 | hit rate 2.5% among 76,000 | AID 1347043 | purified P. pyralis luciferase, luminescence, biochemical | Potency, µM (titrated, usually from 115 µM), usual class: inhibitors; further: nearly all actives have a fitted effect of over 65% in size
Target sequence (P08659 whole entry, looked up): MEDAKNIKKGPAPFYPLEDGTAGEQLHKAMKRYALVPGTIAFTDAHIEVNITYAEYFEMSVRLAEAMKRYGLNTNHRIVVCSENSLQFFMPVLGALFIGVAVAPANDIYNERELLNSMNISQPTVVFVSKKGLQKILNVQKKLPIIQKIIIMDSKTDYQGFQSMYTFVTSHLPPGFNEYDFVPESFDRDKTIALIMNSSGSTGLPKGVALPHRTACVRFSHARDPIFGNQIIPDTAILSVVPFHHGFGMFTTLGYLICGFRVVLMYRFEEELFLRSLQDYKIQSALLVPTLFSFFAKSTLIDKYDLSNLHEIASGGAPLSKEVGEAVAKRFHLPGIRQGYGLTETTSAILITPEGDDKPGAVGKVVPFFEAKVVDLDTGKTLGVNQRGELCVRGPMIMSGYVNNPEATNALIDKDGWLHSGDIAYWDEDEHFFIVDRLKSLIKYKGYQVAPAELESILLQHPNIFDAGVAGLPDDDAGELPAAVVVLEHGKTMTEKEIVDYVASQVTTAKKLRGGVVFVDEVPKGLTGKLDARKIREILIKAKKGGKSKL
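Purified P. pyralis luciferase (10nM final) in 50mM Tris acetate pH 7.5, 10mM Mg acetate, 0.01% Tween-20, 0.05% BSA with 10uM D-luciferin and 10uM ATP. Compounds titrated qHTS. Luminescence imaged on CCD.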
NIH3T3 tox: kills NIH 3T3 cells; NIH 3T3 viability, CellTiter-Glo ATP luminescence, 48-72 h; Potency, µM (titrated, usually from 96.7 µM), most hits filed as inhibitors; hit rate 4.3% among 94,000; AID 1345082; further: nearly all actives have a fitted effect of over 55% in size
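Viability of NIH 3T3 cells after 48 or 72 hr compound treatment at 37 °C was assessed by CellTiter-Glo, with luminescence imaged following a 10 min room-temperature step.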
HEK cytotox: kills HEK 293 cells; hit rate 6.6% among 94,000; HEK 293 viability, ATP luminescence (CellTiter-Glo), 48-72 h; AID 1345083; Potency, µM (highest dose often 115 µM), hits mostly inhibitors; further: nearly all actives have a fitted effect of over 60% in size
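HEK 293 cells seeded at 250 cells/well were exposed to compound for 48 or 72 hr at 37 degree Celsius. Viability taken as ATP content by CellTiter-Glo luminescence.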
NPR1 antag: blocks ANP-stimulated signaling of human Npr1 receptor. P16066. HEK293 hNpr1 GloSensor cGMP, ANP-stimulated luminescence. Potency, µM (highest dose often 46.3 µM), actives largely listed as inhibitors. hit rate 1.6% among 76,000. AID 1347048; calls by dose curve; further: nearly all actives have a fitted effect of over 60% in size
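HEK293 cells stably expressing human Npr1 and cGMP GloSensor pGS-40F, loaded 2 h with 2% GloSensor reagent, given compound 30 min at room temperature. Luminescence read before and 20 min after 0.1 nM hNppA.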
Of the large screens only hits and unclear results are named; the others gave an inactive call; ! = repeats disagree. Compounds with a hit are over-represented: about 11% of the library has one in this group of screens. Unless noted, the call rests on the fitted dose curve; in most records, active means well fitted curve in the direction sought with a large enough effect; inconclusive means small, poorly fitted or top-dose-only effect, or another doubt; inactive means no such curve, though single readings can be large; an effect the other way counts as inactive or inconclusive.

Cc1nn2c(c1-c1ccccc1C(C)C)N(C(=O)Cc1ccc3c(c1)OCO3)CCC2	NIH3T3 tox 40µM, HEK cytotox inconclusive
COc1ccc(S(=O)(=O)N[C@H]2C[C@@H](c3nc(-c4ccc(C)cc4)no3)N(C)C2)cc1	Luciferase inh 25µM, NIH3T3 tox inconclusive, HEK cytotox 79µM, NPR1 antag inconclusive
Cc1noc2c(NC(C)C)cc(-c3cccc(C(F)(F)F)c3)nc12	NIH3T3 tox inconclusive, HEK cytotox 100µM
Cc1ccc(-c2cc(C(=O)NCCc3ccc(F)cc3)c3cnn(C)c3n2)c(C)c1	NIH3T3 tox inconclusive, HEK cytotox 39.8µM (no result: Luciferase inh, NPR1 antag)
COc1ccc(-c2cc(C[C@H]3CNCC[C@H]3CC(=O)NCCN3CCOCC3)no2)cc1	none
COc1ccc(-c2[nH]nc3ncc(C(=O)N4CC(O)C4)nc23)c(C)c1	NIH3T3 tox 7.9µM, HEK cytotox inconclusive
O=C(c1ccc2c(c1)OCO2)N1CCCC2(C1)Nc1cccnc1NC2=NC1CCCC1 (stereo unspecified)	none
O=C(NCc1cccc(F)c1)C1CCN(C(=O)c2ncn3c2COC(c2ccc(F)cc2)C3)CC1 (stereo unspecified)	Luciferase inh 32µM
COc1cc(CNC2CCCCCCC2)ccc1OCC(O)CN1CCSCC1 (stereo unspecified)	NIH3T3 tox 79µM, HEK cytotox inconclusive
COc1ccc(C)cc1Nc1nc(-c2ccc(OC)c(OC)c2)no1	Luciferase inh inconclusive, NIH3T3 tox inconclusive, HEK cytotox inconclusive
O=C1CC2(CCN(C(=O)C3CCCN([S+](=O)([O-])c4cccs4)C3)CC2)Oc2ccccc2N1 (stereo unspecified)	HEK cytotox inconclusive (no result: Luciferase inh, NPR1 antag)
CNC(=O)CCn1ncc2cc(OCc3ccccc3-c3ccc(F)cc3F)ccc21	Luciferase inh inconclusive, NIH3T3 tox inconclusive, HEK cytotox 79µM
N#Cc1ccc(C(=O)N[C@@H]2CN(Cc3ccccc3)C[C@H]2CO)cc1	NIH3T3 tox 14µM, HEK cytotox inconclusive
O=C(c1cccs1)N1CCC(N2C(=O)[C@H]3CN(Cc4ccccc4)C[C@H]3C2=O)CC1	HEK cytotox inconclusive (no result: Luciferase inh, NPR1 antag)
CC(C)c1cccc(NC(=O)c2ccc3c(c2)N(C)C2CCCCN2C3=O)c1 (stereo unspecified)	NIH3T3 tox inconclusive, HEK cytotox 28µM
COc1cccc(CC(=O)N2[C@@H]3CC[C@H]2CC(NC(=O)c2ccc(F)cc2)C3)c1 (stereo partly specified)	none
N#Cc1ccccc1S(=O)(=O)N[C@H]1CO[C@H]2[C@@H]1OC[C@H]2OC(=O)Nc1ccc(Oc2ccccc2)cc1	Luciferase inh 40µM, NIH3T3 tox inconclusive, HEK cytotox inconclusive, NPR1 antag 11µM
Cc1ccccc1C(=O)NC1CCN(Cc2cccc(-c3ccc(F)c(F)c3)c2)CC1	NIH3T3 tox inconclusive, HEK cytotox 50µM (no result: Luciferase inh, NPR1 antag)
C#CCN[C@H]1C[C@@H]2c3[nH]c4ccccc4c3C[C@@H](C(=O)OC)N2[C@H](c2ccc(F)cc2)C1	NIH3T3 tox inconclusive, HEK cytotox 28µM
COc1ccc(-c2noc([C@@H]3C[C@@H](O)CN3Cc3ccccc3)n2)cc1	Luciferase inh inconclusive, NIH3T3 tox inconclusive, HEK cytotox inconclusive
Cc1ccc(C2Cn3cnc(C(=O)N4CCC(C(=O)NCc5cccc(F)c5)CC4)c3CO2)cc1 (stereo unspecified)	Luciferase inh 50µM
OCc1cccc(-c2ccc3ncc(Nc4ccnc(N5CCOCC5)c4)n3n2)c1	Luciferase inh inconclusive, NIH3T3 tox inconclusive, HEK cytotox 100µM
COc1ccc(F)cc1-c1ccc(CN2CCC(N[S+](=O)([O-])c3cccc(C(F)(F)F)c3)C2)cc1 (stereo unspecified)	NIH3T3 tox 13µM, HEK cytotox 20µM (no result: Luciferase inh, NPR1 antag)
c1cncc(-c2nc3ccncc3[nH]2)c1	NIH3T3 tox inconclusive, HEK cytotox inconclusive
O=C(c1cc(F)ccc1Br)N1CCN(c2ccnc3ccnn23)CC1	HEK cytotox inconclusive (no result: Luciferase inh, NPR1 antag)
CC(C)c1ccc(-c2nc(C3CC(=O)N(c4ccc(F)c(Cl)c4)C3)no2)cc1 (stereo unspecified)	NIH3T3 tox inconclusive, HEK cytotox inconclusive, NPR1 antag inconclusive
CCN1c2cc(C(=O)Nc3ccc(-n4ccnc4)cc3)ccc2C(=O)N2CCCCCC21 (stereo unspecified)	NIH3T3 tox 11µM, HEK cytotox inconclusive
COc1ccc(-c2ccc(C(=O)N(C)CC#N)cc2)nn1	none (no result: Luciferase inh, NPR1 antag)
O=C(Nc1cccc2ccccc12)O[C@@H]1CO[C@H]2[C@@H]1OC[C@@H]2n1nnnc1-c1ccc(-c2ccccc2)cc1	none
NC(=O)c1cc(-c2cc(NCc3cccnc3)nc3[nH]ccc23)ccc1F	Luciferase inh inconclusive, NIH3T3 tox inconclusive
c1ccc(COC2CCN(c3nccc(-c4cccnc4)n3)CC2)nc1	NIH3T3 tox inconclusive, HEK cytotox inconclusive
CCN1CCN(CCNC(=O)c2cc(-c3ccc(Cl)cc3)cn2CC)CC1	NIH3T3 tox 20µM, HEK cytotox 28µM
Cc1nccn1-c1ccc(NC(=O)C2CCCN(c3ncccc3C#N)C2)cc1 (stereo unspecified)	NIH3T3 tox inconclusive, HEK cytotox 40µM
CCCn1cc(-c2ccnc(NCc3cccc(C)c3)n2)c(C)n1	NIH3T3 tox inconclusive, HEK cytotox inconclusive
COc1ccc(Cn2nc(-c3ccccc3)nc2C2CCC(=O)NC2)cc1 (stereo unspecified)	Luciferase inh 35.5µM, HEK cytotox inconclusive
CC(=O)N1CCC(c2nc(-c3nnn4c3COC(c3ccc(C)cc3)C4)no2)CC1 (stereo unspecified)	HEK cytotox inconclusive
Cn1ncc2c(C(=O)NCCc3ccc(Cl)cc3)cc(C(C)(C)C)nc21	NIH3T3 tox inconclusive, HEK cytotox 39.8µM! (no result: Luciferase inh, NPR1 antag)
CCOC(=O)[C@H]1[C@@H](O)C(=O)N(Cc2ccccc2)C12CCN(C(=O)CC)CC2	NIH3T3 tox inconclusive (no result: Luciferase inh, NPR1 antag)
COc1cccc(CNC(=O)c2c(C)noc2-c2cccs2)c1	NIH3T3 tox inconclusive, HEK cytotox inconclusive
CCOc1ccccc1CN1CCC2(CCN([S+](=O)([O-])c3cccc(C(F)(F)F)c3)CC2)Oc2ccccc21	none
Cc1ccc(NC(=O)Cn2cccc2-c2nc(-c3ccc4c(c3)OCO4)no2)cc1	HEK cytotox inconclusive
O=C(Nc1ccc(Oc2ccccc2)cc1)N[C@H]1CO[C@H]2[C@@H]1OC[C@@H]2n1nnnc1Oc1ccc(-n2cncn2)cc1	NIH3T3 tox inconclusive, HEK cytotox 25µM
CC(C)Cn1ccc2c(NC(=O)C[C@H]3NC(=O)c4ccccc4NC3=O)cccc21	NIH3T3 tox 28.2µM, HEK cytotox inconclusive
Cc1nn(-c2ccc(F)cc2)c(C)c1[C@@H]1C=C[C@@H](NC(=O)CC(C)(C)CC(=O)O)C1	NIH3T3 tox inconclusive
Cc1ccc(-c2nnc3ccc(N(C)c4cccc(C)c4)nn23)nc1	NIH3T3 tox inconclusive, HEK cytotox 56µM
O=C(NCCc1ccc(Cl)cc1)C1CN(c2cccc(Cl)c2)C(=O)N1 (stereo unspecified)	NIH3T3 tox 35µM!, HEK cytotox inconclusive
CC1=C[C@@H](CNC(=O)c2ccccc2)[C@H](C(C)C)C[C@H]1Cc1nc2ccncc2[nH]1	NIH3T3 tox inconclusive, HEK cytotox 79µM, NPR1 antag inconclusive

Screens (PubChem BioAssay)
